For assay [1], the target named is Serine/threonine-protein kinase MARK2 (Homo sapiens) (UniProt Q7KZI7). The note with it: at 1 µM.
Assay [2] deals with PAS domain-containing serine/threonine-protein kinase (Homo sapiens) (UniProt Q96RG2). The note with it: at 0.1 µM.
The target is the same in assay [3]. The note with it: at 1 µM.
Assay [4] concerns the target Phosphorylase b kinase gamma catalytic chain, skeletal muscle/heart isoform (Homo sapiens) (UniProt Q16816). Conditions: at 0.1 µM.
For assay [5] the target is unchanged. The note with it: at 1 µM.
In assay [6] the target is T1, Phosphorylase b kinase gamma catalytic chain, liver/testis isoform (Homo sapiens) (UniProt P15735).
T1 sequence (whole entry): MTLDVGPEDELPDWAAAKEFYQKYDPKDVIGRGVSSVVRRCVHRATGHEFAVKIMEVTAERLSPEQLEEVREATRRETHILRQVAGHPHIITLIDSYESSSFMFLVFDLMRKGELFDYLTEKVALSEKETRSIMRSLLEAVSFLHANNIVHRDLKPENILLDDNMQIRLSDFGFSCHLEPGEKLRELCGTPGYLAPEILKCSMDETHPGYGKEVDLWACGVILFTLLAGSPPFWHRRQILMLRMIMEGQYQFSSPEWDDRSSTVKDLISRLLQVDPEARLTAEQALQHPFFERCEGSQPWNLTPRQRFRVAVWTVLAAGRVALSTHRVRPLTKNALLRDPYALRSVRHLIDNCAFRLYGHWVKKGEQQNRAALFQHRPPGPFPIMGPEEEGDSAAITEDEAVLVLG
The note with it: at 0.1 µM.

For assay [7], the target named is T1, Phosphorylase b kinase gamma catalytic chain, liver/testis isoform (Homo sapiens). Conditions: at 1 µM.
Assay [8] has as its target Serine/threonine-protein kinase pim-1 (Homo sapiens) (UniProt P11309). The note with it: at 0.1 µM.
The target is the same in assay [9]. The note with it: at 1 µM.
Assay [10] deals with Serine/threonine-protein kinase pim-2 (Homo sapiens) (UniProt Q9P1W9). The note with it: at 0.1 µM.
Sequence of Serine/threonine-protein kinase pim-2 (Homo sapiens) (Q9P1W9 whole entry, looked up): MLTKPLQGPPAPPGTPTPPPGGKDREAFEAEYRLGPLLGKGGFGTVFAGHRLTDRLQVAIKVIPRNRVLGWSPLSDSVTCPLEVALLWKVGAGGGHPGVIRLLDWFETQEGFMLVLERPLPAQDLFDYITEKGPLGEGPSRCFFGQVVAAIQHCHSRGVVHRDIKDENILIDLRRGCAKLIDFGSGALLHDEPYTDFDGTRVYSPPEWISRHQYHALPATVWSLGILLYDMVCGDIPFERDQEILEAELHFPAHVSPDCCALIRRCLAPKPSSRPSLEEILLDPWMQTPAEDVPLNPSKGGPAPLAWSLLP

Sequence of PAS domain-containing serine/threonine-protein kinase (Homo sapiens) (Q96RG2 whole entry, the tested form may be a part): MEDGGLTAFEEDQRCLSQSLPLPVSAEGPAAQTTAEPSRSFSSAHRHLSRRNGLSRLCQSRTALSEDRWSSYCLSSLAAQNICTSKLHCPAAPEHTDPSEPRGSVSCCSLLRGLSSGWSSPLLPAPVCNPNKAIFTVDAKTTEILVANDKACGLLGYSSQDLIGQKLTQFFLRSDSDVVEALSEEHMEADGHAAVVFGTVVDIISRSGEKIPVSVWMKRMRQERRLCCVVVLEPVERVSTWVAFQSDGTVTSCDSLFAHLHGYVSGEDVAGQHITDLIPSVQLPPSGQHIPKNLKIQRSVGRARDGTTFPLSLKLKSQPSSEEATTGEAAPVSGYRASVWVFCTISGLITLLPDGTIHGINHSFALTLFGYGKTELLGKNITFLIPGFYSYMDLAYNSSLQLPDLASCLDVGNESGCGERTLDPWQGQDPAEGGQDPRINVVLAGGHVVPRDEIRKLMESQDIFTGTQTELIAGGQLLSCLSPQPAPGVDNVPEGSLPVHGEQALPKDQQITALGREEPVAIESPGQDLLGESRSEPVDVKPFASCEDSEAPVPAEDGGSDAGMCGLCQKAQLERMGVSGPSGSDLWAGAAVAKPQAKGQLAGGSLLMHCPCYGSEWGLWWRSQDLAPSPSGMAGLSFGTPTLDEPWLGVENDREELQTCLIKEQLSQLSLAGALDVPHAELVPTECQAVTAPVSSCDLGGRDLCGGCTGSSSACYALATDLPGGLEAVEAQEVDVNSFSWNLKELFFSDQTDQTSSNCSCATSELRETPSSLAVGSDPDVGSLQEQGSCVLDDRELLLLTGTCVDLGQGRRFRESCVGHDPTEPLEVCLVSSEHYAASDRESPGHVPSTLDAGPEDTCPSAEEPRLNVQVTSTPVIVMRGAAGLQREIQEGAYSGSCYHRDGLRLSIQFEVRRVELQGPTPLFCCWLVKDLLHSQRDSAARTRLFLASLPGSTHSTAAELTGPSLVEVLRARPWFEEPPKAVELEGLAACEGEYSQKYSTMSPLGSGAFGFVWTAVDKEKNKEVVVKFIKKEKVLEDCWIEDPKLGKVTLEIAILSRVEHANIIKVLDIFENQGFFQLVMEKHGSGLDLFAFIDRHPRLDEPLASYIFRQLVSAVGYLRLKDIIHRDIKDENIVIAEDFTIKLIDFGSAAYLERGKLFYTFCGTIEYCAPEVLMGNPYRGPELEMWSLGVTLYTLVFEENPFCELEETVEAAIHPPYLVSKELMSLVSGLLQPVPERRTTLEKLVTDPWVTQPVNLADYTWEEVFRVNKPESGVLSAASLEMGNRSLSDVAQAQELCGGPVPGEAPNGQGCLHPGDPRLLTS
Sequence of Serine/threonine-protein kinase pim-1 (Homo sapiens) (P11309 whole entry, looked up): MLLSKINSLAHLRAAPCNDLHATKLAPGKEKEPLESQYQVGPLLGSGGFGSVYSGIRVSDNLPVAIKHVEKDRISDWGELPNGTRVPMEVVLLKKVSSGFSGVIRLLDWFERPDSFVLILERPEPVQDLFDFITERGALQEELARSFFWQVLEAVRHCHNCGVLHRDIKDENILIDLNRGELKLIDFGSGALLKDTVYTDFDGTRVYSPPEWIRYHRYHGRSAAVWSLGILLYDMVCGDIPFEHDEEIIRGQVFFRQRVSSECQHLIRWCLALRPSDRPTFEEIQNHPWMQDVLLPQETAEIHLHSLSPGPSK
Sequence of Phosphorylase b kinase gamma catalytic chain, skeletal muscle/heart isoform (Homo sapiens) (Q16816 whole entry, looked up, canonical isoform): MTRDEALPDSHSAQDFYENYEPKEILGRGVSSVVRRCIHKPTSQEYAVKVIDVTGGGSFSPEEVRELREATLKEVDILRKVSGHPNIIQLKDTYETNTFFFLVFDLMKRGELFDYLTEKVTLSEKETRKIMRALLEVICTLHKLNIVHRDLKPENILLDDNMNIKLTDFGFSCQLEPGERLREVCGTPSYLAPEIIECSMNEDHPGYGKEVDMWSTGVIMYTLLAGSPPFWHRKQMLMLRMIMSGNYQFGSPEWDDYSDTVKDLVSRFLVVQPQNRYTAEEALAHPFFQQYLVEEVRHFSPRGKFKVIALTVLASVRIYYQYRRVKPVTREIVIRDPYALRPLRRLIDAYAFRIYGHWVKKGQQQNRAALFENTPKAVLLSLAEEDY
Sequence of Serine/threonine-protein kinase MARK2 (Homo sapiens) (Q7KZI7 whole entry, the tested form may be a part): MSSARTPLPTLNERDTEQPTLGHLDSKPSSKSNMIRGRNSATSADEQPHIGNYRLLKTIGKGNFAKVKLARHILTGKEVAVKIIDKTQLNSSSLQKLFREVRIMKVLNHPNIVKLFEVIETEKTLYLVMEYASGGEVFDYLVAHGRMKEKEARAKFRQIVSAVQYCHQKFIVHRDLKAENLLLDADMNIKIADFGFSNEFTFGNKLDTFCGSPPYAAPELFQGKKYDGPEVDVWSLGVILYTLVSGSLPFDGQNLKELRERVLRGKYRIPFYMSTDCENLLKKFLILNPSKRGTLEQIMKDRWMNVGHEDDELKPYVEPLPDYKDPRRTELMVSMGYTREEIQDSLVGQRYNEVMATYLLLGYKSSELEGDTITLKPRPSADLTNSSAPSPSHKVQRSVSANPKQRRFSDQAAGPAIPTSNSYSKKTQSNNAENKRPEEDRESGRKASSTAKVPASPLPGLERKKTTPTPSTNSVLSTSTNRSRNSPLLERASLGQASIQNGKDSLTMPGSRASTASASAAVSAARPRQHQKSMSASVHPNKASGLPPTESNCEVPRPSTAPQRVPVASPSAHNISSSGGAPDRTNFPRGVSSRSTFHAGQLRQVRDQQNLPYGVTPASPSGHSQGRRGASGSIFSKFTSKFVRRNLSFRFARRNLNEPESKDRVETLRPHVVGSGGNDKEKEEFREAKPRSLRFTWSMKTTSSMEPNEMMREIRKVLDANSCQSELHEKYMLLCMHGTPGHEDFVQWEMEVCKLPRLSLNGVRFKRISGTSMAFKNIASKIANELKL

With `Fc1ccc(-c2ncn(C3CCNCC3)c2-c2ccnc(Oc3ccc(F)c(F)c3)n2)cc1`, the inhibition – broadly, the drop in the measured response relative to a control, in per cent – is 1.71% in assay [1]; -0.38% in [2]; -0.29% in assay [3]; 6.75% in assay [4]; 10.8% in [5]; 4.85% in assay [6]. Also, the inhibition was 4.7% in assay [7], -1.11% in assay [8], -0.52% in assay [9] and -3.98% in assay [10].
As to `CCN(CC)Cc1ccc(Nc2nccc(-c3cnn4ncccc34)n2)cc1`, the inhibition in assay [1] is 16.2%; in assay [2] it was -0.55%; in assay [3], -0.46%; in assay [4], 6.04%; in [5], 28.2%; in assay [6], 5.93%. In addition, the inhibition is 15.3% in assay [7], 2.49% in assay [8], 23% in assay [9] and -3.66% in assay [10].
Take `NS(=O)(=O)c1ccc(N/N=C2\C(=O)Nc3ccc(-c4cnco4)cc32)cc1`: the inhibition in assay [1] was found to be 16.6%; in assay [2], 0.16%; in assay [3], 4.38%; in assay [4], 5.17%; in [5], 27.9%; in [6], 1.94%. The inhibition was 4.44% in [7], 4.65% in assay [8], 38.9% in assay [9] and -0.37% in [10].
Consider `NC(=O)Cc1ccccc1Oc1nccc(-c2c(-c3ccc(F)cc3)ncn2C2CCNCC2)n1`, for which the inhibition in assay [1] was 2.22%; in [2], 0.15%; in assay [3] it was -0.7%; in [4], 4.43%; in [5], 6.28%; in assay [6], 2.61%. Besides, the inhibition in assay [7] turned out to be 0.83%; in [8], 0.4%; in assay [9] it was 0.97%; in assay [10] it was 0.18%.
Consider `C#Cc1cccc(Nc2ncnc3ccc(OCCCCNCCS(C)(=O)=O)cc23)c1`, for which the inhibition is 2.74% in [1]; 0.02% in assay [2]; 4.19% in assay [3]; 5.74% in assay [4]; 19% in [5]; 5.8% in [6]. Further, the inhibition is 6.86% in [7], 6.27% in assay [8], 39.5% in [9] and -2.91% in assay [10].
Turning to `Fc1ccc(-c2ncn(C3CCNCC3)c2-c2ccnc(Oc3ccc4c(c3)OCO4)n2)cc1`, the inhibition in [1] was found to be 2.68%; in assay [2], 0.16%; in [3], 1.32%; in assay [4], 6.43%; in assay [5] it was 6.48%; in assay [6] it was 7.66%. In addition, the inhibition is 5.8% in assay [7], 0.83% in assay [8], 2.07% in [9] and -0.04% in assay [10].
`NC(=O)c1cc(-c2ccncc2)cc(-c2ccccc2)c1N`: the inhibition in [1] is 4.3%; in assay [2], 0.12%; in assay [3] it was -1.32%; in assay [4], 5.69%; in [5], 4.23%; in assay [6], 5.49%. The inhibition in assay [7] was 5.48%; in [8], 1.39%; in assay [9], 1.24%; in [10], -0.25%.
In the case of `c1ccc(Oc2ccc(Nc3ncc(-c4ccccc4)o3)cc2)cc1`, the inhibition is 0.42% in assay [1]; -0.25% in assay [2]; 0.08% in assay [3]; 0.99% in [4]; 2.96% in assay [5]; 1.62% in [6]. The inhibition in [7] turned out to be 0.32%; in assay [8], 0.45%; in assay [9], 0.21%; in assay [10] it was 0.31%.
As for `O=C(Nc1n[nH]c2cc(-c3ccccc3)ccc12)C1CC1`, the inhibition in assay [1] was 3.6%; in assay [2] it was 0.21%; in assay [3], -1.15%; in assay [4], 8.27%; in [5] it was 7.18%; in assay [6], 5.27%. The inhibition is 4.5% in assay [7], 1.3% in assay [8], 0.46% in assay [9] and 0.26% in [10].
Take `COc1ccc2cc(-c3c(-c4ccncc4)nc(-c4ccc([S+](C)[O-])cc4C)n3C)ccc2c1` (stereo not given): the inhibition in assay [1] was -1.74%; in [2], -0.31%; in assay [3], -0.06%; in assay [4], -0.07%; in [5], 0.13%; in [6] it was -1.33%. The inhibition in assay [7] was -1.4%; in assay [8], 0.66%; in assay [9], 0.72%; in assay [10], -0.27%.
In the case of `Nc1nccc(-c2c(-c3ccc(F)cc3)ncn2C2CCC(O)CC2)n1` (stereo not given), the inhibition in [1] was 2.02%; in assay [2], -0.7%; in assay [3], -1.02%; in [4], -1.17%; in assay [5] it was 0.55%; in assay [6] it was -4.04%. Also, the inhibition was -5.93% in [7], -0.95% in [8], -1.37% in [9] and 1.27% in assay [10].
In the case of `COc1ccc2cc(-c3c(-c4ccncc4)nc(-c4ccc(S(C)(=O)=O)cc4C)n3C)ccc2c1`, the inhibition is 1.75% in assay [1]; -0.05% in assay [2]; 2.36% in assay [3]; 5.34% in [4]; 5.99% in [5]; 5.31% in assay [6]. Moreover, the inhibition was 5.26% in [7], 2.41% in [8], 2.08% in assay [9] and 0.92% in [10].
Turning to `COc1ccc2ncn(-c3cc(O[C@H](C)c4ccccc4Cl)c(C(N)=O)s3)c2c1`, the inhibition was 0.49% in assay [1]; -0.21% in assay [2]; 0.54% in [3]; 5.98% in [4]; 7.62% in assay [5]; 6% in assay [6]. Also, the inhibition is 5% in assay [7], -0.74% in assay [8], 3.29% in assay [9] and -3.96% in assay [10].
Consider `Cc1ccc(NC(=O)c2ccoc2)cc1-c1ccc(C(=O)NCC2CC2)cc1`, for which the inhibition is -0.97% in assay [1]; 1.03% in assay [2]; 0.47% in assay [3]; 3.88% in assay [4]; 1.73% in [5]; 3.37% in assay [6]. For the same compound, the inhibition in [7] was 3.24%; in assay [8] it was 0.53%; in assay [9], 0.47%; in assay [10], -0.3%.
Consider `CN(C)CCOc1ccc(-c2cc(-c3ccc4c(c3)CCC4=NO)c(-c3ccncc3)o2)cc1`, for which the inhibition in assay [1] is 0.33%; in assay [2], 1.53%; in assay [3] it was 1.21%; in [4] it was 1.83%; in assay [5] it was 5.45%; in [6], -1.99%. In addition, the inhibition is -1.19% in [7], 0.55% in assay [8], 0.18% in assay [9] and -0.09% in assay [10].

(Values after ChEMBL document CHEMBL1961873, “Compounds: GSK PKIS; Assays: Nanosyn kinase panel” (2012).)
